# High-throughput results: PubChem BioAssay, National Center for Advancing Translational Sciences (NCATS)
# This is a sample that favours compounds with a hit; in the whole collection about 11% have one here.
# GoLoco inh red: RGS12 GoLoco-Gai1 interaction inhibition; P63096; Gai1:RGS12 GoLoco peptide FP, rhodamine, 10 min; Potency, µM (top dose mostly 61.6 µM), without a hit: at the highest dose activity, negative = inhibition, hits mostly inhibitors; hit rate 0.44% among 230,000; AID 880; active = well fitted inhibition curve with a large enough effect, not every such curve was filed as active; inactive = no such curve, though single readings can be large or run the other way; also: potency is read from the fitted curve at half-maximal effect; % is scaled to controls: 0 for no effect and ±100 for the full control effect; nearly all actives have a fitted effect of over 30% in size
# HPGD block: inhibitors of human 15-hydroxyprostaglandin dehydrogenase (HPGD); P15428; purified HPGD, NADH fluorescence kinetic, PGE2 substrate; Potency, µM, without a hit: at the top dose activity change, negative = inhibition, actives largely listed as inhibitors; hit rate 4.3% among 150,000; active = well fitted inhibition curve with a large enough effect, not every such curve was filed as active; inconclusive = small, poorly fitted or top-dose-only effect, or another doubt; inactive = no such curve, though single readings can be large or run the other way; also: potency is read from the fitted curve at half-maximal effect; % is scaled to controls: 0 for no effect and ±100 for the full control effect
# Target sequence (P15428 whole entry, looked up): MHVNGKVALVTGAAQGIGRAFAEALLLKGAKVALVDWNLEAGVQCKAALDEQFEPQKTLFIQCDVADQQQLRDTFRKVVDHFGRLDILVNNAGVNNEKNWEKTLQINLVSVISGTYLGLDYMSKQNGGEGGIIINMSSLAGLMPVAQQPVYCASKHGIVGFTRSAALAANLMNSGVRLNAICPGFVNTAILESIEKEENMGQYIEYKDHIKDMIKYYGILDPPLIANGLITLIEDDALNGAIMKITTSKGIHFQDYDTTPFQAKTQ
#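 NADH formation kinetics: reaction with 30 uM PGE2 and 1 mM NAD+ (final), 20 nM enzyme, Tris-HCl pH 8 with Tween 20, after 15 min compound preincubation at room temperature. Fluorescence change, last versus first of five reads.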
# HTT ATP protect: cytoprotection in Huntington HTT-Q103 PC12 cell model; PC12 HTT-Q103 induced, cytoprotection, ATP luminescence, 40 h; Potency, µM (titrated, usually from 56.4 µM), inactives show cytoprotection (ATP increase), actives largely listed as activators; hit rate 0.14% among 230,000; also: potency is read from the fitted curve at half-maximal effect; % of control where 0% means no effect; nearly all actives have a fitted effect of over 45% in size
#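 Quantitative HTS on tebufenozide-induced (100 nM) PC12 cells expressing HTTQ103 exon 1–GFP; compounds tested as a concentration series; survival measured via cellular ATP.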
# ALDH1A1 inh: blocks purified human ALDH1A1 activity; P00352; Purified ALDH1A1, NADH fluorescence, propionaldehyde substrate; hit rate 7.3% among 220,000; Potency, µM (titrated, usually from 75.3 µM), for the others: top-dose activity, negative = inhibition, most hits filed as inhibitors; active = well fitted inhibition curve with a large enough effect, not every such curve was filed as active; inconclusive = small, poorly fitted or top-dose-only effect, or another doubt; inactive = no such curve, though single readings can be large or run the other way;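 also: potency is read from the fitted curve at half-maximal effect; plate controls were no enzyme wells and a reference inhibitor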
# Target sequence (P00352 whole entry, looked up): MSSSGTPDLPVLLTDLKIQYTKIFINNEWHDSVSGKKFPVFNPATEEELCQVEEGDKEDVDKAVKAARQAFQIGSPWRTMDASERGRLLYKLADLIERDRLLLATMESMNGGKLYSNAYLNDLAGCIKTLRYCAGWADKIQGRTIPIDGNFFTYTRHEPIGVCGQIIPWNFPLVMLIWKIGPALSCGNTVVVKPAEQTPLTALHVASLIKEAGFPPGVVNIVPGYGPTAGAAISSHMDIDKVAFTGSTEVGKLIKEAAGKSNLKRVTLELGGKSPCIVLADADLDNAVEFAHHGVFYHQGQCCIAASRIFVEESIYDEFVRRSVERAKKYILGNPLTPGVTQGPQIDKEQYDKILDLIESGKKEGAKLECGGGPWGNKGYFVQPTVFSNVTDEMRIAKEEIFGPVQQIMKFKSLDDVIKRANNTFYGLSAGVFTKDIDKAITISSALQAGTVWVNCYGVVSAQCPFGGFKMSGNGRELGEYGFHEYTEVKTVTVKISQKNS
# PNC inhibitor: blocks assembly of the perinucleolar compartment | PC3M PTB-GFP, PNC prevalence imaging, 16 h; stronger effect = lower value | activity change (PNC), negative = inhibition, % at 10 µM | hit rate 3.1% among 140,000;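 active = readout at or below -70, meaning at least 70% loss of cells showing the perinucleolar compartment, a nuclear body marking cancer cells; inconclusive = readout between -30 and a set limit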;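 also: plate controls were DMSO wells for no effect and camptothecin positive control wells for full effect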
#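 Compounds are pinned in duplicate onto adhered PC3M cells stably expressing GFP-tagged PTB and incubated 16 h at 37 C. Cells are then fixed, nuclei stained with Hoechst, and PNC-positive cells counted.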
# HttQ103 aggreg: reduces HttQ103-GFP aggregates in PC12 cells. PC12 HttQ103-GFP aggregates, Acumen cytometry, 40 h. Potency, µM (top dose mostly 46.1 µM), for inactives: at the top dose activity change, negative = inhibition, hits mostly inhibitors. hit rate 1.1% among 220,000. AID 1688; also: potency is read from the fitted curve at half-maximal effect; % is scaled to controls: 0 for no effect and ±100 for the full control effect; nearly all actives have a fitted effect of over 60% in size
#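 Compounds (qHTS titration) were added to PC12 cells expressing an ecdysone-driven HTT exon 1 Q103–GFP fusion after induction with 100 nM tebufenozide. Aggregate formation was measured as GFP objects in cell lysates.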
# Numbers without * were called inactive; ? = inconclusive; · = not tested or not shown; [ ] = remark or other dose. Unless noted, calls follow the shape of the dose curve; as a rule, active = well fitted curve in the direction sought with a large enough effect; inconclusive = small, poorly fitted or top-dose-only effect, or another doubt; inactive = no such curve, though single readings can be large; an effect the other way counts as inactive or inconclusive.
SMILES,GoLoco inh red,HPGD block,HTT ATP protect,ALDH1A1 inh,PNC inhibitor,HttQ103 aggreg
Clc1cccc(-c2nnc3n2CCCCC3)c1,5.7%,·,-0.4%[10 µM],2.6%,·,-19.6%
CCOc1ccc(CCNC(=O)CSc2nnnn2C)cc1OCC,-15.1%,·,-36.4%,0.1%,·,-10.9%
Cc1ccc(O)c(C(=O)c2cnn(-c3ccccc3)c2)c1,2.1%,3.55µM*,-18.3%,-5.4%,26.4,?
COc1ccc(S(=O)(=O)Oc2ccc3c(c2)O/C(=C\c2cccnc2)C3=O)cc1,5.3%,15.8µM*,8.3%[10 µM],7.94µM*,-6.6,?
NC[C@@H]1O[C@H](O[C@H]2[C@H](O)[C@H](O[C@@H]3O[C@H](CO)[C@@H](O)[C@H](N)[C@@H]3O)[C@@H](N)C[C@H]2N)[C@@H](O)[C@H](O)[C@@H]1O,7.9%[21.6 µM],3.2%,7.4%[40.3 µM],13.2%[20.9 µM],·,-3.8%[20.6 µM]
CCOC(=O)N1CCN(c2cc(NCCC(=O)O)c3c4c(onc24)-c2ccccc2C3=O)CC1,141.6%,-26.0%,-7.5%[1.9 µM],14.1µM*,17.6,6.7%
COC(=O)[C@@]1(Cc2ccc(OC)cc2)[C@H]2c3cc(C(=O)N(C)C)n(Cc4ccccc4)c3C[C@H]2CN1C(=O)c1ccccc1,11.7%,-2.8%,?,-0.6%,·,·
O=C(Nc1ccc(F)c([N+](=O)[O-])c1)C(=O)c1c(O)[nH]c2ccccc12,1.3%,·,·,12.6µM*,·,22.7%
CNC(=O)[C@@]1(C)C=C[C@@H](Cc2ccccc2)N1C(=O)OC,3.0%,-4.4%,-8.4%,8.6%,-95.8*,-3.7%
CCN1C(=O)CC(N2CCC(Nc3ccc(OC)cc3)CC2)C1=O (configuration not stated),-1.9%,-2.4%,-3.7%,?,54.8,-12.7%
CN(C)c1ccc(C2=NOC(CN3C(=O)c4ccccc4S3(=O)=O)C2)cc1 (configuration not stated),1.6%,?,-32.2%,15.8µM*,-24.0,-0.6%[9.22 µM]
Cc1ccc(C(=O)NC(=S)Nc2ccc(N3CCOCC3)cc2)c(C)c1,18.4%,·,-19.0%,31.6µM*,·,17.0%
CC(C)(C)C1CCc2sc(-c3nnc(CCl)o3)cc2C1 (configuration not stated),4.5%,·,8.2%[10 µM],22.4µM*,·,-3.4%
CC(C)(C)C(=O)NC(=S)N1CCc2ccccc21,19.6%,·,-16.9%,11.2µM*,·,-2.6%
COC(=O)NC(CC(C)=O)c1ccc(F)cc1 (configuration not stated),·,·,-13.9%[10 µM],11.9%[13.5 µM],·,·
CCCCCCCN1N=C(C)C(C(=O)c2ccccc2)C1=O (configuration not stated),2.7%,-0.2%,-20.1%,-3.6%,-84.8*,?
Cc1cc(O)c2c(c1)OC1(C)CCC3C(C)(C)CCCC34COC2C14 (configuration not stated),·,·,-25.3%,·,·,-15.0%
Cc1nn(CCC(=O)NNC(=S)Nc2ccc([N+](=O)[O-])cc2)c(C)c1[N+](=O)[O-],-0.7%,·,·,4.47µM*,·,25.4%
CN(C)c1ccc(-c2cncnc2NCCc2cnc[nH]2)cc1,-8.5%,·,-20.4%,?,·,·
CCn1cc(/C=N/O)c(C)n1,3.4%,0.3%,-2.2%,3.6%,-2.1,?
CCCCC(=O)Nc1ccc(NC(=S)NC(=O)c2cccs2)cc1OC,10.6%,-11.5%,26.3%[10 µM],20µM*,?,7.1%
C1CCCCCC2(CCCCC1)OCC(CN1CCOCC1)O2 (configuration not stated),-4.4%,-9.0%,23.8%[10 µM],-2.5%,?,14.4%
Cc1ccc(S(=O)(=O)/C(C#N)=C/c2c(N3CCOCC3)nc3ccccn3c2=O)cc1,5.3%,15.8µM*,-0.6%,2.0%,?,-9.5%
CCCN(Cc1cc2cccc(C)c2[nH]c1=O)C(=O)c1cccc(OC)c1,·,·,-15.7%[0.074 µM],·,·,·
Cn1nc(-c2ccccc2)c(N2CCCCC2)cc1=O,5.3%,·,-20.1%,28.2µM*,·,11.2%[9.22 µM]
SMILES,GoLoco inh red,HPGD block,HTT ATP protect,ALDH1A1 inh,PNC inhibitor,HttQ103 aggreg
CCOC(=O)c1ccc(N=Cc2nc(-c3ccccc3)oc2OC(C)=O)cc1,4.9%,15.8µM*,-24.8%,22.4µM*,35.4,8.6%
COC(=O)CNC(c1ccccc1)c1cc(Br)ccc1NC(C)=O (configuration not stated),-0.1%,·,3.16µM*,11.8%,·,-2.6%[9.22 µM]
O=C(CNC(=O)c1ccccc1Br)N/N=C/c1ccc(O)cc1,-12.0%,·,-2.6%[10 µM],?,·,11.7%
C=Cc1c(C)/c2[n-]/c1=C\c1[n-]c(c(CC)c1C)/C=c1\[n-]c3c(c1C)C(=O)C(C(=O)[O-])C=3c1[n-]c(c(C)c1CCC(=O)[O-])\C=2.[Cu].[Na+].[Na+] (configuration not stated),-5.0%,25.1µM*,-129.6%,?,·,-11.3%
COc1ccc(S(=O)(=O)Oc2cccc(/C=N/N=C3/NC(=O)C(CC(=O)O)S3)c2)cc1 (configuration not stated),2.3%,·,-13.4%[10 µM],8.91µM*,·,-21.0%[9.22 µM]
Cc1nn(-c2ccc(F)cc2)c2sc(C(=O)N3CCCCCC3)cc12,8.9%,15.8µM*,6.1%,35.5µM*,9.8,?
COc1cc(C(c2c(C)[nH][nH]c2=O)c2c(C)[nH][nH]c2=O)ccc1OS(=O)(=O)c1ccccc1,14.2%,-8.1%,-4.2%,1.58µM*,11.1,18.3%
O=C(NCC1CCCO1)C(c1cccs1)N(Cc1ccccc1Cl)C(=O)c1ccc(-c2ccccc2)[nH]1 (configuration not stated),6.0%,-20.6%,7.3%[10 µM],-12.3%,-3.2,-0.2%
Cc1ccccc1NS(=O)(=O)c1ccc(F)cc1,3.0%,1.9%,1.8%,3.4%,-97.4*,1.7%
Cc1c(C)c(C)c(S(=O)(=O)N2CCNCC2)c(C)c1C,10.2%,·,-43.1%,6.2%,·,-12.1%
Nc1ncnc2c1nc(Sc1ccc(Cl)cc1)n2[C@@H]1O[C@H]2COP(=O)(O)O[C@@H]2[C@H]1O,·,·,-17.5%[1.9 µM],·,·,·
COc1ccccc1-c1cc(C(=O)NC(C)C)no1,3.8%,?,0.1%,?,0.2,2.6%
COc1ccc(C2C(C(=O)NCc3ccco3)CCC(=O)N2c2ccc(OC)cc2)cc1 (configuration not stated),-2.3%,2.6%,-13.6%,11.2µM*,-9.1,1.1%
CCOC(=O)C1C(c2cccc(F)c2)NC(=S)NC1(O)C(F)(F)F (configuration not stated),5.2%,-2.3%,-10.3%[0.074 µM],?,?,6.5%
Cc1cn(C2OC(COC(=O)c3ccccc3)C(OC(=O)c3ccccc3)C2OC(=O)c2ccccc2)c(=O)[nH]c1=O (configuration not stated),1.0%,-11.8%,-7.3%[10 µM],11.6%,-118.9*,-12.6%
O=C(c1cc(-c2ccc(O)cc2)on1)N1CCc2ccccc2C1,7.9%,12.6µM*,-1.7%,?,14.5,-11.9%
CN(Cc1ccccc1)C(=O)c1ccco1,9.4%,·,-20.8%[10 µM],4.8%,·,-12.0%[9.22 µM]
O=C(Nc1ccc(F)cc1)Nc1ccccc1F,6.8%,·,-102.0%,14.1%,·,?
Clc1ccc(-c2c[n+](Cc3ccc(Cl)cc3Cl)c3n2CCCCC3)cc1,3.1%,·,-46.0%[10 µM],·,·,-3.7%[9.22 µM]
N#CC1=C2SCN(Cc3ccco3)CN2C(=O)CC1c1c(F)cccc1Cl (configuration not stated),-22.6%,17.8µM*,-11.0%,8.91µM*,18.0,-2.1%
CCOC(=O)c1ccc(N/C=C\C(=O)c2cccc(OC)c2)cc1,4.9%,-14.7%,·,?,18.9,10.5%
CCOC(=O)CNCCC(=O)c1ccc(Br)cc1,-30.7%,?,34.1%[10 µM],0.282µM*,-2.1,8.3%
COc1cc(/C=C2\SC(=O)NC2=O)ccc1Oc1ccc([N+](=O)[O-])cn1,10.0%,·,-10.3%[10 µM],·,·,-14.2%[9.22 µM]
